Compounds without any hit were thinned out: in the full panel of roughly 83,000, 20% have a hit.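 The test compound was applied at a single concentration to cells in 96-well plates for 48 hours, and percent growth was recorded.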 Active and inactive are the calls of the source. Rule for the calls: active = growth percent below 10; inactive = the rest.
Key:
Experiment in all cases: NCI-60 one-dose screen, 48 h (100 = growth as untreated, 0 = no growth, -100 = all killed)
SR leukemia = details: 10 µM unless noted
RPMI-8226 leukemia = details: 10 µM
OVCAR-8 ovarian = details: 10 µM unless noted
OVCAR-5 ovarian = details: 10 µM unless noted
OVCAR-4 ovarian = details: 10 µM unless noted
IGROV1 ovarian = details: 10 µM unless noted
OVCAR-3 ovarian = details: 10 µM unless noted
HS 578T breast = details: 10 µM unless noted
NCI/ADR-RES ovarian = details: 10 µM unless noted
BT-549 breast = details: 10 µM unless noted
MDA-MB-435 melanoma = details: 10 µM unless noted
SW-620 colon = details: 10 µM unless noted
MCF7 breast = details: 10 µM unless noted
HCT-116 colon = details: 10 µM unless noted
HCC-2998 colon = details: 10 µM unless noted
KM12 colon = details: 10 µM unless noted
T-47D breast = details: 10 µM

Measured: growth

COc1ccc(/C=N/NC(=O)c2cnn(CC(O)Cc3ccccc3)c2N)cc1OC1CCCC1 (centres undefined)
inactive: SR leukemia 88.7% | RPMI-8226 leukemia 55.4% | OVCAR-8 ovarian 78.6% | OVCAR-5 ovarian 102% | OVCAR-4 ovarian 75.8% | IGROV1 ovarian 105% | OVCAR-3 ovarian 102% | HS 578T breast 79% | NCI/ADR-RES ovarian 88.3% | BT-549 breast 75.7% | MDA-MB-435 melanoma 100% | SW-620 colon 98.9% | MCF7 breast 83.7% | HCT-116 colon 90.4% | HCC-2998 colon 116% | KM12 colon 35.2%

Brc1ccc(Br)nn1
active: SR leukemia -25.8% | RPMI-8226 leukemia -19.7% | OVCAR-8 ovarian -34.1% | OVCAR-5 ovarian -58.6% | IGROV1 ovarian -77.8% | OVCAR-3 ovarian -97.7% | HS 578T breast -0.414% | BT-549 breast -69.7% | MDA-MB-435 melanoma -96.3% | SW-620 colon -100% | MCF7 breast -72.4% | HCT-116 colon -97.3% | HCC-2998 colon -53.5% | KM12 colon -50.7%
inactive: OVCAR-4 ovarian 26%

CN1CCN(CCCn2c3c(sc4ncccc43)c(=O)n3nnc(-c4ccccc4)c23)CC1
active: SR leukemia -25.2% | OVCAR-8 ovarian -48.2% | OVCAR-4 ovarian -61.4% | OVCAR-3 ovarian -83.1% | NCI/ADR-RES ovarian -28.4% | SW-620 colon -44.5% | MCF7 breast -90.6% | HCT-116 colon -92.6% | KM12 colon -32.1%
inactive: RPMI-8226 leukemia 72.5% | OVCAR-5 ovarian 119% | T-47D breast 113% | BT-549 breast 93.5% | MDA-MB-435 melanoma 97.9% | HCC-2998 colon 99.2%

COc1ccc(C2=NOC(CC(=O)N(CCO)CCO)C2)cc1OC1CCCC1 (centres undefined)
inactive: SR leukemia 106% | RPMI-8226 leukemia 106% | OVCAR-8 ovarian 102% | OVCAR-5 ovarian 98.5% | OVCAR-4 ovarian 102% | IGROV1 ovarian 106% | OVCAR-3 ovarian 114% | HS 578T breast 99.2% | NCI/ADR-RES ovarian 101% | BT-549 breast 95.5% | MDA-MB-435 melanoma 104% | SW-620 colon 97.7% | MCF7 breast 95.2% | HCT-116 colon 79.6% | HCC-2998 colon 103% | KM12 colon 103%

Oc1cccc(Nc2nc(-c3ccccn3)cs2)c1
inactive: SR leukemia 87.8% | RPMI-8226 leukemia 81.9% | OVCAR-8 ovarian 106% | OVCAR-5 ovarian 110% | OVCAR-4 ovarian 101% | IGROV1 ovarian 100% | OVCAR-3 ovarian 119% | NCI/ADR-RES ovarian 94.6% | T-47D breast 87.3% | BT-549 breast 95.1% | MDA-MB-435 melanoma 105% | MCF7 breast 84.1% | HCT-116 colon 97.1% | KM12 colon 103%

COc1cc(/C=N/NC(=O)c2cnn3c2NC(c2ccccc2)C3)ccc1OC1CCCC1 (centres undefined)
active: OVCAR-3 ovarian -32.9% | HS 578T breast -18% | MDA-MB-435 melanoma 0.812%
inactive: SR leukemia 35.2% | RPMI-8226 leukemia 17.9% | OVCAR-8 ovarian 49.1% | OVCAR-5 ovarian 59.7% | OVCAR-4 ovarian 44.6% | IGROV1 ovarian 42.6% | NCI/ADR-RES ovarian 14% | BT-549 breast 16.8% | SW-620 colon 18.3% | MCF7 breast 16.8% | HCT-116 colon 18.9% | HCC-2998 colon 63.8% | KM12 colon 18.1%

CSC1=CC(=O)c2ccccc2C1=O
inactive: RPMI-8226 leukemia 44% | OVCAR-8 ovarian 46.8% | OVCAR-5 ovarian 103% | HS 578T breast 81.4% | NCI/ADR-RES ovarian 74% | BT-549 breast 92.3% | MDA-MB-435 melanoma 89.4% | MCF7 breast 93.2% | HCC-2998 colon 107% | KM12 colon 71.9%
active: SR leukemia -33.5% | OVCAR-4 ovarian -34.7% | IGROV1 ovarian -75.7% | OVCAR-3 ovarian -96.2% | SW-620 colon -55.2% | HCT-116 colon -57%

COc1ccc(/C=C/C(=O)N2CCC(O)CC2)cc1OC1CCCC1
inactive: SR leukemia 108% | RPMI-8226 leukemia 107% | OVCAR-8 ovarian 96.5% | OVCAR-5 ovarian 104% | OVCAR-4 ovarian 101% | IGROV1 ovarian 104% | OVCAR-3 ovarian 111% | HS 578T breast 96.1% | BT-549 breast 117% | MDA-MB-435 melanoma 103% | SW-620 colon 106% | MCF7 breast 95.4% | HCT-116 colon 106% | HCC-2998 colon 111% | KM12 colon 105%

O=C(N/N=C/c1ccc2c(c1)OCO2)c1cnn2c1NC(c1ccccc1)C2 (centres undefined)
active: MDA-MB-435 melanoma 3.07%
inactive: SR leukemia 31.6% | RPMI-8226 leukemia 76.4% | OVCAR-8 ovarian 66.8% | OVCAR-5 ovarian 78.1% | OVCAR-4 ovarian 48.9% | IGROV1 ovarian 51.5% | OVCAR-3 ovarian 25.2% | HS 578T breast 32.5% | NCI/ADR-RES ovarian 55.6% | BT-549 breast 60.6% | SW-620 colon 43.6% | MCF7 breast 33% | HCT-116 colon 25.1% | HCC-2998 colon 45.3% | KM12 colon 21.3%

COc1cc(OCc2cccc(-c3ccc(C(O)c4nccs4)cc3)c2C)cc(OC)c1C=O (centres undefined)
inactive: SR leukemia 53.1% | RPMI-8226 leukemia 22.1% | OVCAR-8 ovarian 59.8% | OVCAR-5 ovarian 16.5% | OVCAR-4 ovarian 15.9% | IGROV1 ovarian 21% | OVCAR-3 ovarian 48.1% | HS 578T breast 67.1% | NCI/ADR-RES ovarian 58.1% | BT-549 breast 39.6% | MDA-MB-435 melanoma 30.8% | SW-620 colon 56% | HCT-116 colon 23.1% | HCC-2998 colon 73.9% | KM12 colon 71%
active: MCF7 breast 7.09%

CCOC(=O)c1[nH]c2cc(Cl)ccc2c1[C@@H](C(=O)NC(C)(C)C)N(CC)C(=O)CCCCC#Cc1cccc2c1CN(C1CCC(=O)NC1=O)C2=O (some centres undefined)
active: RPMI-8226 leukemia 7.28% | IGROV1 ovarian 8.84% | OVCAR-3 ovarian 8.96% | HS 578T breast -12.6% | BT-549 breast 3.98% | HCC-2998 colon 6.54%
inactive: SR leukemia 12.7% | OVCAR-8 ovarian 10.9% | OVCAR-5 ovarian 39.6% | OVCAR-4 ovarian 13.2% | NCI/ADR-RES ovarian 16.8% | MDA-MB-435 melanoma 18.1% | SW-620 colon 22.2% | MCF7 breast 12.5% | HCT-116 colon 24.6% | KM12 colon 10.3%

Cc1ccc(N(CSc2ccc(Cl)cc2)CSc2ccc(Cl)cc2)cc1
active: RPMI-8226 leukemia 6.09% | IGROV1 ovarian -10.3%
inactive: SR leukemia 11.2% | OVCAR-8 ovarian 66.9% | OVCAR-5 ovarian 79.1% | OVCAR-4 ovarian 85.2% | OVCAR-3 ovarian 48.3% | HS 578T breast 45% | BT-549 breast 19.1% | MDA-MB-435 melanoma 40.8% | SW-620 colon 31.4% | MCF7 breast 65.6% | HCT-116 colon 38.9% | HCC-2998 colon 88.1% | KM12 colon 18.4%

CCCCCCCC/C=C\CCCCCCCCOc1cccc(CC(=O)NCC[N+]2(C)CCOCC2)c1
active: IGROV1 ovarian 0.48%
inactive: SR leukemia 55.7% | RPMI-8226 leukemia 96.4% | OVCAR-8 ovarian 93.8% | OVCAR-5 ovarian 65.5% | OVCAR-4 ovarian 90.3% | OVCAR-3 ovarian 98.7% | HS 578T breast 80.9% | NCI/ADR-RES ovarian 112% | BT-549 breast 98.8% | MDA-MB-435 melanoma 94% | SW-620 colon 89.1% | MCF7 breast 83.8% | HCT-116 colon 78.5% | HCC-2998 colon 80.6% | KM12 colon 64.1%

O=C1N/C(=C\c2ccccc2)c2ncccc21
inactive: SR leukemia 76.4% | RPMI-8226 leukemia 106% | OVCAR-8 ovarian 110% | OVCAR-5 ovarian 118% | OVCAR-4 ovarian 95.5% | IGROV1 ovarian 92.3% | OVCAR-3 ovarian 99.2% | HS 578T breast 120% | T-47D breast 79.5% | MDA-MB-435 melanoma 109% | SW-620 colon 113% | MCF7 breast 80% | HCT-116 colon 101% | HCC-2998 colon 109% | KM12 colon 97.2%

CCN1CCN(C(=S)SCC(=O)Nc2nc3ccc(OC)cc3s2)CC1
inactive: SR leukemia 88.3% | RPMI-8226 leukemia 98% | OVCAR-8 ovarian 103% | OVCAR-5 ovarian 98.8% | OVCAR-4 ovarian 93.3% | OVCAR-3 ovarian 101% | HS 578T breast 106% | NCI/ADR-RES ovarian 99.6% | T-47D breast 86.6% | BT-549 breast 89.5% | MDA-MB-435 melanoma 107% | SW-620 colon 110% | MCF7 breast 96.3% | HCT-116 colon 95.8% | KM12 colon 90.6%

COc1ccc(/C=C2\SC(=O)N(CN3CCN(c4cc5c(cc4F)c(=O)c(C(=O)O)cn5C4CC4)CC3)C2=O)cc1
inactive: SR leukemia 102% | RPMI-8226 leukemia 99.9% | OVCAR-8 ovarian 98.5% | OVCAR-5 ovarian 108% | OVCAR-4 ovarian 104% | IGROV1 ovarian 113% | OVCAR-3 ovarian 110% | HS 578T breast 108% | NCI/ADR-RES ovarian 103% | BT-549 breast 86.4% | SW-620 colon 99.8% | MCF7 breast 95.2% | HCT-116 colon 85.7% | HCC-2998 colon 104% | KM12 colon 103%

COc1ccc(OC)c(/C=C2\Oc3cc(O)ccc3C2=O)c1
inactive: SR leukemia 75.7% | RPMI-8226 leukemia 92.2% | OVCAR-8 ovarian 85.6% | OVCAR-5 ovarian 101% | OVCAR-4 ovarian 86.7% | IGROV1 ovarian 89.3% | OVCAR-3 ovarian 95.8% | HS 578T breast 80.8% | NCI/ADR-RES ovarian 92.9% | BT-549 breast 79.8% | MDA-MB-435 melanoma 82.7% | SW-620 colon 92.2% | MCF7 breast 94.2% | HCT-116 colon 79.2% | HCC-2998 colon 99.3% | KM12 colon 108%

O=S(=O)(Nc1ccc(Cl)c(Cl)c1)c1ccc(-c2cnc(C3CC3)o2)cc1
active: OVCAR-3 ovarian -17.8% | HS 578T breast -18.5% | NCI/ADR-RES ovarian 5.86% | MDA-MB-435 melanoma -32.8%
inactive: SR leukemia 43.7% | RPMI-8226 leukemia 24.6% | OVCAR-8 ovarian 33.3% | OVCAR-5 ovarian 34.2% | OVCAR-4 ovarian 46.4% | IGROV1 ovarian 27% | BT-549 breast 56.2% | SW-620 colon 12.8% | MCF7 breast 17.9% | HCT-116 colon 26.1% | HCC-2998 colon 38.2% | KM12 colon 20%
